In PubChem BioAssay AID651640 (Broad Institute, 2012) one finds CPE inhibition data, which are given here for 16 molecules.

Hit rate of the full screen: of about 350,000 compounds, about 6,000 (1.7%) were called active. About 5% were inconclusive and are not listed. The full list was thinned out, with actives kept by preference. Unmarked numbers belong to inactive results. No stated cut-off is given here; in the data, active means CPE inhibition above about 20% (passing the limit was not always enough); inconclusive means no clear call, values can overlap the other calls; tested in BHK-21 cells.

The assay can be described thus: protection of cells from dengue 2 killing – plate reader, single concentration, primary screen (AID 651640).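 Further: 0% = median of neutral control wells and 100% = median of positive control wells.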 The conditions noted are these: DENV2-infected cells, cytopathic effect rescue, at 9.99 µM, active compounds read high. For orientation: Cytopathic effects are the visible damage that an infection or toxin causes in cultured cells.
Regarding `C[C@H]1CCCCO[C@H](CN(C)C(=O)NC2CCCCC2)[C@@H](C)CN([C@@H](C)CO)C(=O)c2cc(NC(=O)Nc3ccc4c(c3)OCO4)ccc2O1`, the CPE inhibition is 34.9% (active). For the molecule `COc1ccc(NC(=O)Nc2ccc3c(c2)C(=O)N([C@@H](C)CO)C[C@@H](C)[C@H](CN(C)C(=O)NC(C)C)OCCCC[C@H](C)O3)cc1`, the CPE inhibition is 3.37%. The figure for `N#C[C@@H]1[C@@H](c2ccc(C3=CCCC3)cc2)[C@@H](CO)N1C(=O)C1CCCC1` is -3.68%; for `CNC[C@@H]1Oc2cc(C#Cc3ccc(F)cc3)ccc2S(=O)(=O)N([C@@H](C)CO)C[C@H]1C` it is 7.09%; for `CCNC(=O)C[C@@H]1CC[C@H]2[C@@H](COc3ccc(NC(=O)NC(C)C)cc3C(=O)N2C)O1` it is -7.53%. The figure for `Cc1noc(C)c1S(=O)(=O)N(C)C[C@@H]1OCCCC[C@@H](C)Oc2ccc(NC(=O)Nc3ccccc3)cc2C(=O)N([C@H](C)CO)C[C@@H]1C` is 3.34%; for `O=C(C[C@@H]1CC[C@H]2[C@@H](COC[C@H](O)CN2C(=O)Nc2ccc(Cl)cc2)O1)NCC1CC1` it is 6.37%. The figure for `COc1cccc(-c2ccc3n(c2=O)C[C@H]2[C@H](CO)[C@@H](C(=O)N4CCCCC4)N(C)[C@@H]32)c1` is 5.67%; for `COc1cccc(CNC(=O)CCN2C(=S)NC(C)(C)CC2C)c1` (stereo unspecified) it is 8.33%; for `COc1ccc(-c2ccc([C@@H]3[C@@H](CO)N4CCCCN(C(=O)NC(C)C)C[C@H]34)cc2)cc1` it is 63.6% (active). As for `CCC(CO)Oc1cc(NC(=O)c2cccc3ccccc23)c2ncn(C(C)C)c2c1` (stereo unspecified), the CPE inhibition was -11.1%. The figure for `O=C(c1cccc(F)c1)N1C[C@H]2[C@@H](c3ccccc31)[C@@H](CO)N2C(=O)Cc1ccccc1` is -5.94%; for `COc1ccc(C(=O)NCCCN2CCOCC2)cc1Br` it is 8.89%. The figure for `Cc1ccc(S(=O)(=O)N(C)C[C@H]2OCCCC[C@@H](C)Oc3ccc(NS(C)(=O)=O)cc3C(=O)N([C@H](C)CO)C[C@@H]2C)cc1` is 24.2% (active); for `COC(=O)[C@]12CCCCC=C1N(Cc1ccc3c(c1)OCO3)C(=O)[C@H](CC(=O)NCc1cccs1)C2` it is -4.45%; for `COc1ccc(S(=O)(=O)N(C)C[C@@H]2Oc3ccc(NC(=O)Cc4ccccc4)cc3CC(=O)N([C@@H](C)CO)C[C@H]2C)cc1` it is -3.88%.
